# Laboratory results from PubChem BioAssay AID504381 (The Scripps Research Institute Molecular Screening Center, 2011).
# Values without a mark were called inactive. The rule behind the calls is not given here.
# Test system: BZP Rat Brain Site
# Experiment: radioligand displacement at receptors and transporters – biochemical, PDSP panel, Set 2, late-stage follow-up (AID 504381)
# Conditions: PDSP radioligand binding panel, at 10 µM, hits give high values
smiles,measurement,value
CC(=O)c1ccc2c(c1)Nc1ccccc1S2,inhibition,11.4%
